Holding throughout (assay): yeast three-hybrid, YBZ-1, SC-Leu-His + 0.5 mM 3-AT, 4 days
Common to all, as to settings: tags: N-Gal4 AD-HA kept; label: inside an RPR1-promoter hybrid RNA with tandem MS2 sites; ssRNA

The target in one experiment is PUM1 PUF domain R3-EWR (Homo sapiens, UniProt Q14671 828-1176, C935E;R936W;Q939R). The essentials:
(§1)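 Pumilio-1 PUF domain libraries, randomized (NNK) at the three base-contacting residues of each repeat, were co-expressed with matching RNA elements from a centromeric plasmid in strain YBZ-1 (LexA–MS2 coat fusion, HIS3 reporter). Transformants were plated on SC-Leu (input) and SC-Leu-His + 0.5 mM 3-AT (selection) for four days, and repeat regions were PCR-amplified and Illumina-sequenced. The interaction score is the log2 change in variant frequency from input to selection, with pseudocount 1 where absent.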

Another experiment addresses PUM1 PUF domain R3-DWQ (Homo sapiens, UniProt Q14671 828-1176, C935D;R936W). The essentials: as §1
In another experiment the target is PUM1 PUF domain R3-TIE (Homo sapiens, UniProt Q14671 828-1176, C935T;R936I;Q939E). The method in brief: as §1
Another experiment concerns the target PUM1 PUF domain R7-CTR (Homo sapiens, UniProt Q14671 828-1176, S1079C;N1080T;E1083R). The method in brief: as §1
A further experiment has as its target PUM1 PUF domain R7-EPD (Homo sapiens, UniProt Q14671 828-1176, S1079E;N1080P;E1083D). The essentials: as §1
The target of another experiment is PUM1 PUF domain R7-QGG (Homo sapiens, UniProt Q14671 828-1176, S1079Q;N1080G;E1083G). The essentials:
as §1

A further experiment addresses PUM1 PUF domain R7-RGK (Homo sapiens, UniProt Q14671 828-1176, S1079R;N1080G;E1083K). The method in brief:
as §1

Another experiment has as its target PUM1 PUF domain R2-LHR (Homo sapiens, UniProt Q14671 828-1176, N899L;Y900H;Q903R). The essentials: as §1
The target in another experiment is PUM1 PUF domain R5-TPR (Homo sapiens, UniProt Q14671 828-1176, C1007T;R1008P;Q1011R). The method in brief: as §1
For another experiment, the target named is PUM1 PUF domain R5-AYF (Homo sapiens, UniProt Q14671 828-1176, C1007A;R1008Y;Q1011F). The essentials: as §1
A further experiment has as its target PUM1 PUF domain R8-RYP (Homo sapiens, UniProt Q14671 828-1176, N1122R;Q1126P). The method in brief:
as §1

The target of a further experiment is T1, PUM1 PUF domain R6-IYK (Homo sapiens, UniProt Q14671 828-1176, N1043I;Q1047K).
T1 sequence: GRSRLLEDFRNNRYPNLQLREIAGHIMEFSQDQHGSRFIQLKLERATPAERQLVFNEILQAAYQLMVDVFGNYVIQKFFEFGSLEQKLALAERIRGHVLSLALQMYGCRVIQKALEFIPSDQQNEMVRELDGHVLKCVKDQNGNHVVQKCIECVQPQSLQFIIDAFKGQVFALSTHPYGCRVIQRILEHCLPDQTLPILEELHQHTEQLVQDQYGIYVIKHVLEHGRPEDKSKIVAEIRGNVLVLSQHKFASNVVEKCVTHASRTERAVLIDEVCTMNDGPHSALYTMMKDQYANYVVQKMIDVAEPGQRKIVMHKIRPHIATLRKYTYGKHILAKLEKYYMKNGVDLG
The essentials:
as §1

The target in another experiment is PUM1 PUF domain R4-PFY (Homo sapiens, UniProt Q14671 828-1176, N971P;H972F;Q975Y). The method in brief:
as §1

A further experiment addresses T2, PUM1 PUF domain R6-GFK (Homo sapiens, UniProt Q14671 828-1176, N1043G;Y1044F;Q1047K).
T2 sequence: T1 sequence with I216G, Y217F
The method in brief:
as §1

A further experiment addresses PUM1 PUF domain R5-SQG (Homo sapiens, UniProt Q14671 828-1176, C1007S;R1008Q;Q1011G). The essentials: as §1

Numbering of substitutions follows the chain as printed.

For the sequence “GGCUAGAACUAGUGGAUCCCCCGGCGCCCGGCGGCUCGAGCCCGGGUAAGUGUAAUUAGUCUGCAUGCCGCCGGGCGCCAUGCCUGCAGGUCGACUCUAGAAAACAUG”, the binding signal with PUM1 PUF domain R3-EWR was 3.22 log2 enrichment (interaction score); in the experiment with PUM1 PUF domain R3-DWQ it was 4.15 log2 enrichment (interaction score).
Turning to “GGCUAGAACUAGUGGAUCCCCCGGCGCCCGGCGGCUCGAGCCCGGGUAAGUGUAAGUAGUCUGCAUGCCGCCGGGCGCCAUGCCUGCAGGUCGACUCUAGAAAACAUG”, the binding signal in the experiment with PUM1 PUF domain R3-EWR was 0.97 log2 enrichment (interaction score); with PUM1 PUF domain R3-TIE, 4.39 log2 enrichment (interaction score).
For “GGCUAGAACUAGUGGAUCCCCCGGCGCCCGGCGGCUCGAGCCCGGGUAAGUUUAAAUAGUCUGCAUGCCGCCGGGCGCCAUGCCUGCAGGUCGACUCUAGAAAACAUG”, the binding signal is 2.95 log2 enrichment (interaction score) with PUM1 PUF domain R7-CTR, 3.42 log2 enrichment (interaction score) in the experiment with PUM1 PUF domain R7-EPD, 3.51 log2 enrichment (interaction score) with PUM1 PUF domain R7-QGG and 6.69 log2 enrichment (interaction score) with PUM1 PUF domain R7-RGK.
As to “GGCUAGAACUAGUGGAUCCCCCGGCGCCCGGCGGCUCGAGCCCGGGUAAGUGUAAAAAGUCUGCAUGCCGCCGGGCGCCAUGCCUGCAGGUCGACUCUAGAAAACAUG”, in the experiment with PUM1 PUF domain R2-LHR, the binding signal is 3.5 log2 enrichment (interaction score).
Regarding “GGCUAGAACUAGUGGAUCCCCCGGCGCCCGGCGGCUCGAGCCCGGGUAAGUGUCAAUAGUCUGCAUGCCGCCGGGCGCCAUGCCUGCAGGUCGACUCUAGAAAACAUG”, the binding signal in the experiment with PUM1 PUF domain R5-TPR is 5.18 log2 enrichment (interaction score).
For the sequence “GGCUAGAACUAGUGGAUCCCCCGGCGCCCGGCGGCUCGAGCCCGGGUAAGUGUAAAUAGUCUGCAUGCCGCCGGGCGCCAUGCCUGCAGGUCGACUCUAGAAAACAUG”, the binding signal with PUM1 PUF domain R5-AYF was 3.62 log2 enrichment (interaction score); with PUM1 PUF domain R8-RYP it was 4.32 log2 enrichment (interaction score); with PUM1 PUF domain R6-IYK, 2.06 log2 enrichment (interaction score); with PUM1 PUF domain R4-PFY, 5.35 log2 enrichment (interaction score); with PUM1 PUF domain R6-GFK, 2.55 log2 enrichment (interaction score).
On to “GGCUAGAACUAGUGGAUCCCCCGGCGCCCGGCGGCUCGAGCCCGGGUAAGUCUAAAUAGUCUGCAUGCCGCCGGGCGCCAUGCCUGCAGGUCGACUCUAGAAAACAUG”, for which the binding signal with PUM1 PUF domain R7-RGK was 5.3 log2 enrichment (interaction score).
As for “GGCUAGAACUAGUGGAUCCCCCGGCGCCCGGCGGCUCGAGCCCGGGUAAGUGUUAAUAGUCUGCAUGCCGCCGGGCGCCAUGCCUGCAGGUCGACUCUAGAAAACAUG”, the binding signal with PUM1 PUF domain R5-SQG is 0.27 log2 enrichment (interaction score).
On the same count and under the same terms, to “GGCUAGAACUAGUGGAUCCCCCGGCGCCCGGCGGCUCGAGCCCGGGUAAGUGUGAAUAGUCUGCAUGCCGCCGGGCGCCAUGCCUGCAGGUCGACUCUAGAAAACAUG” belongs 3.41 log2 enrichment (interaction score).
With “GGCUAGAACUAGUGGAUCCCCCGGCGCCCGGCGGCUCGAGCCCGGGUAAGCGUAAAUAGUCUGCAUGCCGCCGGGCGCCAUGCCUGCAGGUCGACUCUAGAAAACAUG”, the binding signal with PUM1 PUF domain R8-RYP was 6.03 log2 enrichment (interaction score).
Turning to “GGCUAGAACUAGUGGAUCCCCCGGCGCCCGGCGGCUCGAGCCCGGGUAAGUGUAUAUAGUCUGCAUGCCGCCGGGCGCCAUGCCUGCAGGUCGACUCUAGAAAACAUG”, the binding signal in the experiment with PUM1 PUF domain R4-PFY is 3.71 log2 enrichment (interaction score).

The record behind these values is article PMC8384837, “Expanding the binding specificity for RNA recognition by a PUF domain”.
